Records with an inconclusive call do not appear. Entries that show only a call come without a potency. The source made the active and inactive calls. Calls come from the whole dose curve; as a rule, active = well fitted inhibition curve with a large enough effect; inconclusive = small, poorly fitted or top-dose-only effect; inactive = flat fitted curve, though single readings scatter.
Test system: Zika virus NS2B-NS3 protease
Experiment: Primary screen GU AMC qHTS for Zika virus inhibitors (AID 1347154); note: nearly all actives have a fitted effect of over 70% in size
In short: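 Unlinked Zika NS2B hydrophilic domain/NS3 protease domain noncovalent complex (25 nM final) in 10 mM Tris-HCl pH 8.0, 0.01% Tween 20, with AMC peptide substrate. Fluorescence (ex 340, em 450 nm) change over 15 min, room temperature; percent inhibition fitted to 4-parameter Hill equation.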

| SMILES | Potency |
| --- | --- |
| CN1C2CCC1CC(OC(c1ccc(F)cc1)c1ccc(F)cc1)C2 (configuration not stated) | inactive |
| NCCc1cccc(O)c1 | inactive |

From PubChem BioAssay (NCATS)
